Source: the supplement of paper PMC13380429

Test system: Vero E6 infected with SARS-CoV-2
Assay: inhibition of SARS-CoV-2 cytopathic effect; higher = more antiviral protection, active = above 15
Details: 48 h

Measured: inhibition of SARS-CoV-2 cytopathic effect

O=C(O)CCC(=O)Nc1ccc(S(=O)(=O)Nc2nccs2)cc1 [succinylsulfathiazole]
inactive: 1 nM -0.25% | 8.33 nM 0.46% | 100 nM 0.51% | 833.33 nM 0.85% | 10000 nM -0.56%

C[C@]12CC[C@H](O)CC1=CC[C@@H]1[C@@H]2CC[C@]2(C)C(=O)CC[C@@H]12
inactive: 1 nM 1.25% | 8.33 nM 0.45% | 100 nM 0.19% | 833.33 nM 5.63% | 10000 nM 1.12%

N[C@H](Cc1ccccc1)C(=O)O [D-phenylalanine]
inactive: 1 nM 2.99% | 8.33 nM -0.14% | 100 nM 2.52% | 833.33 nM 0.27% | 10000 nM 0.05%

CO/N=C(\C(=O)N[C@@H]1C(=O)N2C(C(=O)[O-])=C(C[N+]3(C)CCCC3)CS[C@H]12)c1csc(N)n1 [cefepime]
inactive: 1 nM 0.86% | 8.33 nM 1.89% | 100 nM 2.66% | 833.33 nM 3.19% | 10000 nM 1.42%

CCOC(=O)c1c(C)n(C)c2ccc(O)cc12 [mecarbinate]
inactive: 1 nM -0.79% | 8.33 nM -1.26% | 100 nM -2.84% | 833.33 nM -2.4% | 10000 nM -2.61%

CO[C@@]12[C@H](COC(N)=O)C3=C(C(=O)C(C)=C(N)C3=O)N1C[C@@H]1N[C@@H]12 [mitomycin-C]
inactive: 1 nM -6.42% | 8.33 nM -2.65% | 100 nM -0.38% | 833.33 nM -1.53% | 10000 nM -5.17%

O=C(O)Cn1c2c(c3cc(F)ccc31)CN(C(=O)c1cccc3ccccc13)CC2 [setipiprant]
inactive: 1 nM -1.54% | 8.33 nM -1.86% | 100 nM -0.37% | 833.33 nM -0.82% | 10000 nM -0.76%

CN1CCN(CCCN2c3ccccc3Sc3ccc(C(F)(F)F)cc32)CC1 [trifluoperazine]
inactive: 1 nM -0.89% | 8.33 nM 1.64% | 100 nM -3.09% | 833.33 nM -4.01% | 10000 nM 14.5%

CC(C)OC(=O)C(C)(C)Oc1ccc(C(=O)c2ccc(Cl)cc2)cc1 [fenofibrate]
inactive: 1 nM 4.02% | 8.33 nM 5.16% | 100 nM 3.28% | 833.33 nM -0.31% | 10000 nM 0.82%

Cc1ccc(-c2cc(C(F)(F)F)nn2-c2ccc(S(N)(=O)=O)cc2)cc1 [celecoxib]
inactive: 1 nM 1.41% | 8.33 nM 1.32% | 100 nM 1.91% | 833.33 nM 1.62% | 10000 nM -4.95%

CCn1cc(C(=O)O)c(=O)c2cc3c(cc21)OCO3 [oxolinic-acid]
inactive: 1 nM -1.5% | 8.33 nM 0.26% | 100 nM -1.8% | 833.33 nM -0.9% | 10000 nM -3.06%

Cn1c(COP(=O)(NCCBr)NCCBr)cnc1[N+](=O)[O-]
inactive: 1 nM -3.18% | 8.33 nM -1.04% | 100 nM 0.12% | 833.33 nM -0.54% | 10000 nM -3.06%

Fc1ccccc1-c1nc2ccn(Cc3ccc(-c4ccc(C(F)(F)F)cc4C(F)(F)F)nn3)cc-2n1 [tegobuvir]
inactive: 1 nM 0.53% | 8.33 nM 2.58% | 100 nM 3.4% | 833.33 nM 1.35% | 10000 nM -1.75%

O=C(O)COc1cccc(-c2ocnc2-c2nc(-c3ccccc3)c(-c3ccccc3)o2)c1
inactive: 1 nM -0.58% | 8.33 nM 0.52% | 100 nM 0.7% | 833.33 nM 0% | 10000 nM 3.01%

Nc1nccc2c1ncn2C1C=C(CO)C(O)C1O (stereo not given) [3-deazaneplanocin-A]
inactive: 1 nM 0.46% | 8.33 nM 1.89% | 100 nM 3.16% | 833.33 nM 5.38% | 10000 nM -3.44%

CCCCOc1nc(N)c2c(n1)N(Cc1cccc(CN3CCCC3)c1)CC(=O)N2
inactive: 1 nM 0.32% | 8.33 nM 2.16% | 100 nM 0.03% | 833.33 nM 2.02% | 10000 nM 1.92%

CC(=O)N[C@H](Cc1ccc2ccccc2c1)C(=O)N[C@H](Cc1ccc(Cl)cc1)C(=O)N[C@H](Cc1cccnc1)C(=O)N[C@@H](CO)C(=O)N[C@@H](Cc1ccc(NC(=O)[C@@H]2CC(=O)NC(=O)N2)cc1)C(=O)N[C@H](Cc1ccc(NC(N)=O)cc1)C(=O)N[C@@H](CC(C)C)C(=O)N[C@@H](CCCCNC(C)C)C(=O)N1CCC[C@H]1C(=O)N[C@H](C)C(N)=O [degarelix]
inactive: 1 nM -0.25% | 8.33 nM 1.93% | 100 nM 3.06% | 833.33 nM 1.45% | 10000 nM 2.25%

CSC[C@H](N)C(=O)O [S-methylcysteine]
inactive: 1 nM 4.21% | 8.33 nM 3.63% | 100 nM 1.96% | 833.33 nM -0.82% | 10000 nM 0.31%

CO[C@H]1/C=C/O[C@@]2(C)Oc3c(C)c(O)c4c(O)c(c(/C=N/N=C/N5CCCCC5)c(O)c4c3C2=O)NC(=O)/C(C)=C\C=C\[C@H](C)[C@H](O)[C@@H](C)[C@@H](O)[C@@H](C)[C@H](OC(C)=O)[C@@H]1C
inactive: 1 nM 5.27% | 8.33 nM 5.73% | 100 nM 6.01% | 833.33 nM 4.61% | 10000 nM 3.27%

O=C(O)C(O)C(O)C(=O)O (stereo not given) [tartaric-acid]
inactive: 1 nM -3.77% | 8.33 nM -4.25% | 100 nM -5.86% | 833.33 nM -1.6% | 10000 nM -0.64%

CC(O)c1cc(C(=O)N[C@@H](C)Cn2ccc(-c3ccc(C#N)c(Cl)c3)n2)n[nH]1 (stereo not given in full)
inactive: 1 nM 1.69% | 8.33 nM 0.5% | 100 nM 0.89% | 833.33 nM -0.69% | 10000 nM 0.64%

CON [methoxyamine]
inactive: 1 nM 0.67% | 8.33 nM -2.53% | 100 nM -0.44% | 833.33 nM -3.19% | 10000 nM -0.96%

O=C(Nc1nc2cccc(-c3ccc(CN4CCS(=O)(=O)CC4)cc3)n2n1)C1CC1 [filgotinib]
inactive: 1 nM -1.13% | 8.33 nM -1.84% | 100 nM 4.15% | 833.33 nM 3.84% | 10000 nM -1.27%
